High-throughput results from PubChem.
Compounds with a hit are over-represented: about 2.2% of the library has one in this group of screens.
Nrf2 block: blocks Nrf2 signaling; 360,000 tested, 2.1% active; A549 ARE-Fluc reporter, luciferase luminescence, 18-24 h; Potency, µM (titrated, usually from 46 µM), for the others: at the top dose activity change, negative = inhibition, usual class: inhibitors; also: % is scaled to controls: 0 for no effect and ±100 for the full control effect; nearly all actives have a fitted effect of over 60% in size
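Concentration-response testing used A549 ARE_Fluc cells at 5000 cells/well. Following an 18-24 h compound incubation, viability was read by fluorescence (Ex 405/Em 525) and luciferase output by luminescence.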
Pin1 inh: inhibitors of human Pin1; AID 504891; 390,000 tested, 0.009% active; Potency, µM (highest dose often 115 µM), inactives show at the top dose activity, negative = inhibition, most hits filed as inhibitors; Q13526; Pin1 FP peptide displacement, HiFluor488, 10 min; active = well fitted inhibition curve with a large enough effect in the polarisation, with a control signal flat, not every such curve was filed as active; inconclusive = small, poorly fitted or top-dose-only effect, or effect the other way, or a change in a side signal; inactive = no such curve, though single readings can be large or run the other way; the % refers to the polarisation; also: % is scaled to controls: 0 for no effect and ±100 for the full control effect
Target sequence (Q13526 whole entry, looked up): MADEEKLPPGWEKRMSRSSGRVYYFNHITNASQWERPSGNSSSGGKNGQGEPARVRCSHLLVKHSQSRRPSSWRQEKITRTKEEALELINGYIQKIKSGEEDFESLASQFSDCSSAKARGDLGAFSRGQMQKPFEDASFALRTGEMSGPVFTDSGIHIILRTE
Nrf2 ARE act: activates Nrf2 signaling. AREc32 ARE-luciferase reporter (MCF7-derived line), luminescence, 24 h. Potency, µM (highest dose often 46.1 µM), inactives show at the top dose activation, usual class: activators. 410,000 tested, 0.31% active; also: % of control where 0% means no effect; nearly all actives have a fitted effect of over 65% in size
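ARE activation measured as luciferase luminescence (Steady-Glo, 30 min RT) in AREc32_Fluc cells after 24 hr compound exposure at 37 deg C, 5% CO2; cells seeded overnight at 1000/well in OPTI-MEM, 5% FBS.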
A549 tox: kills or reduces viability of A549 cells in Nrf2 counter-screen; A549 ARE-Fluc cells, CellTiter-Fluor viability, 18-24 h; Potency, µM (titrated, usually from 46 µM), without a hit: at the top dose activity change, negative = cytotoxicity, hits mostly inhibitors; 390,000 tested, 0.16% active; AID 504648; also: % is scaled to controls: 0 for no effect and ±100 for the full control effect
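A549 ARE_Fluc cells in 5% FBS OPTI-MEM were exposed to compounds in concentration-response for 18-24 h at 37 deg C. Viability was read by CellTiter-Fluor fluorescence (Ex 405/Em 525) after 30 min, before the luciferase read.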
Active calls of the source: *; ? = inconclusive; / = not tested or not shown; [ ] = remark or other dose. Unless noted, calls follow the shape of the dose curve; as a rule, active = well fitted curve in the direction sought with a large enough effect; inconclusive = small, poorly fitted or top-dose-only effect, or another doubt; inactive = no such curve, though single readings can be large; an effect the other way counts as inactive or inconclusive. Potency is read from the fitted curve at half-maximal effect.

SMILES	Nrf2 block	Pin1 inh	Nrf2 ARE act	A549 tox
COc1ccc(C2C3C=CCC(c4cccc(/C=C/c5ccccc5)c4)C3C(=O)N2Cc2ccccc2)cc1Cl (stereo not drawn)	1.4%	13.4%	/	0.6%
Nc1ncc(-c2ccccc2)n1CC1CCCO1 (stereo not drawn)	16.4µM*	7.3%	2.1%	/
CC(=O)N1CCN(c2ccnc3cc(Cl)ccc23)CC1	?	-0.3%	0.3%	2.4%
CN(C)S(=O)(=O)c1cccc(-c2nn(-c3ccccc3)cc2/C=C2\SC(=S)NC2=O)c1	16.4µM*	-12.9%	4.4%	?
CC(C)CC(=O)Nc1ccc(C(=O)NNC(=S)NC(=O)C2CCCCC2)cc1	8.2µM*	-0.3%	-0.8%	2.4%
CCOC(=O)c1ccc2c(c1)nc(C1CCN(S(=O)(=O)c3cccs3)CC1)n2CC	25.9µM*	16.3%	1.6%	?
Cc1cccc(OCC(=O)Nc2ccc3c(c2)nc(CCN2CCC(C)CC2)n3C)c1	-24.1%	-7.2%	12.6%	?
CCCC(=O)NC(=S)Nc1cccc(NC(=O)c2ccccc2)c1	?	-4.1%	4.8%	0.6%
COc1ccc(Cn2c(=O)n(Cc3ccco3)c(=O)c3oc4ccccc4c32)cc1	28.4%	3.8%	4.6%	0.1%
C/C=C\C1=CCCC1Nc1ncnc2ccc(-c3c(C)noc3C)cc12 (stereo not drawn)	?	-5.7%	/	2.4%
CC(=O)NC1=CC(=O)c2nonc2C1=O	2.91µM*	/	/	7.31µM*
Cc1occc1C(=O)N/N=C/C(Br)=C/c1ccccc1	?	1.5%	15.8µM*	-15.8%
O=C(Nc1c(C(=O)N2CCN(c3ccccc3F)CC2)oc2ccccc12)c1ccc(Br)o1	23.1µM*	-1.0%	0.7%	-9.5%
O=C(Nc1sc2c(c1C(=O)O)CCCC2)c1ccc(Cl)cc1	6.51µM*	6.7%	0.3%	?
Cc1cc(N2C3CCC2CC(O)(c2ccc(F)cc2)C3)nc(-c2ccccc2)n1 (stereo not drawn)	23.1µM*	-3.9%	4.5%	?
Cc1c(P(=S)(c2ccccc2)c2ccccc2)c2ccccc2n1C(=O)NCc1ccc(F)cc1	?	-2.4%	/	2.8%
O=C(C=Cc1ccco1)c1ccc2ccccc2c1	?	2.9%	7.94µM*	-3.4%
Cc1ccccc1-c1noc(-c2ccc(Cl)cc2)n1	?	2.4%	12.3%	1.1%
O=S(=O)(c1ccc(C(F)(F)F)cc1)N1CCN(S(=O)(=O)c2ccc3c(c2)OCCO3)CC1	-14.7%	-4.3%	/	-2.6%
Cc1ccc(C(=O)Nc2ccc(N3CCN(C(=O)c4ccco4)CC3)cc2)c(Cl)c1	?	1.4%	0.2%	-0.6%
CC(=O)c1sc(C(C)(C)C)cc1NC(=O)/C=C/C(=O)O	-19.5%	-12.7%	15.8µM*	-0.6%
Cc1cc(C)cc(NC(=O)CCc2c(C)nc3c(c2C)c(=O)n(C)c(=O)n3C)c1	-8.0%	-5.3%	-0.4%	-11.3%
Cc1ccc2c(c1)c(=O)c(C(=O)c1ccc3c(c1)OCO3)cn2Cc1ccc(Cl)cc1	23.1µM*	18.6%	3.0%	-14.1%
COc1ccc(C)cc1NC(=O)C(C)N(c1ccc(C)cc1)S(C)(=O)=O (stereo not drawn)	/	-11.3%	0.6%	12.2%
CNC(=S)N(CCc1c(C)[nH]c2ccc(C)cc12)Cc1cc(OC)c(OC)c(OC)c1	23.1µM*	?	0.0%	?
SMILES	Nrf2 block	Pin1 inh	Nrf2 ARE act	A549 tox
Cc1cccc(OCC(=O)Nc2ccc(-c3nc4ccccc4o3)cc2)c1C	20.6µM*	-4.3%	4.8%	-3.3%
Cc1ccc(/C=C(\C#N)C(=O)Nc2ccccn2)o1	?	-8.8%	14.1µM*	-7.4%
CCn1c(=N)n(CC(=O)c2cccc([N+](=O)[O-])c2)c2ccccc21	?	1.1%	?	0.2%
Nc1c(Cl)ncnc1N/N=C/c1ccc2ccccc2n1	13µM*	-7.4%	?	?
Cc1ccc(NC(=O)CSc2ccccc2NC(=O)c2ccccc2Cl)cc1Cl	25.9µM*	39.7%	2.3%	?
O=C(CSc1nnc(-c2cc3ccccc3cc2O)n1Cc1ccco1)c1ccc(F)cc1	23.1µM*	?	8.5%	/
CCn1c(SCC(=O)c2cccs2)nnc1-c1cccs1	?	-0.7%	22.4µM*	0.2%
CCCN(CC(=O)Nc1cc(Cl)ccc1Cl)C(=O)/C=C/c1cc(OC)ccc1OC	?	27.1%	4.1%	-3.2%
Cc1cc(C)cc(NC(=O)CSc2oc(-c3cccs3)nc2S(=O)(=O)c2ccccc2)c1	3.9%[9.27 µM]	?	4.8%	-1.2%
CN(C)c1cccc(S(=O)(=O)N2CCN(S(=O)(=O)c3ccc4c(c3)OCCO4)CC2)c1	3.9%	-10.2%	/	-2.6%
CC(C)N(C)C1CCN(S(=O)(=O)c2ccc3[nH]c(=O)ccc3c2)CC1	/	0.1%	-0.8%	-1.8%
COc1ccc2c(c1)c1c(c(=O)n(Cc3ccccc3)c(=O)n1Cc1ccc(C)cc1)n2C	24.1%	-2.0%	0.1%	6.1%
O=S(=O)(c1ccc(-c2csc(=Nc3ccc(F)cc3)n2CCCCCCO)cc1)N1CCCC1	23.1µM*	0.4%	-3.2%	?
CC(=O)N1c2ccc(S(=O)(=O)N3CCN(c4cccc(Cl)c4)CC3)cc2CC1C (stereo not drawn)	?	7.2%	-1.1%	21.1%
CCCn1c(N)c(C(=O)CSc2nnc(Cc3cccs3)n2C2CC2)c(=O)n(C)c1=O	11.6µM*	1.5%	3.1%	-3.9%
COc1cccc(C2c3c(ncn(-c4ccc(C(C)(C)C)cc4)c3=N)Oc3ccc4ccccc4c32)c1 (stereo not drawn)	?	?	/	-6.2%
COc1ccc(-c2noc(-c3cccs3)n2)cc1OC	?	-0.5%	?	0.5%
Cc1sc2ncnc(N3CCC(C(=O)N(C)CC(=O)Nc4ccc(Cl)c(C(F)(F)F)c4)CC3)c2c1C	10.3µM*	9.3%	-0.5%	?
CC(C)n1c(O)c(N=NC(=O)CNC(=O)Cc2ccc(Cl)cc2)c2ccccc21	-20.0%	-5.8%	0.1%	-6.4%
NCCCNc1ncnc2ccc(-c3ccc4c(c3)OCO4)cc12	0.0%	5.1%	/	-7.6%
O=C(c1ccc(F)cc1)n1nc(-c2cccnc2)nc1NCc1ccc(F)cc1	?	7.2%	-0.3%	0.3%
CN(Cc1cccc(F)c1)C(=O)c1ccc(S(=O)(=O)N2CCCCCC2)cc1	23.1µM*	6.2%	3.7%	-16.1%
Cc1ccc(C2C3=C(CC(C)(C)CC3=O)N=C3c4ccccc4C(=O)C32)cc1 (stereo not drawn)	?	-3.5%	-0.1%	?
CS(=O)(=O)c1ccccc1-c1nnc(NC(=O)c2ccc(S(=O)(=O)N3CCCC3)cc2)o1	-4.6%	3.3%	-0.7%	1.1%
Cc1cccc(N2CCN(S(=O)(=O)c3ccc(-c4cc(C(F)(F)F)on4)s3)CC2)c1C	-7.5%	5.2%	-0.1%	-2.6%
Cc1ccc(S(=O)(=O)N2[C@@H](c3ccc(C(C)(C)C)cc3)C(C(=O)O)=CC[C@H]2c2ccc(Cl)cc2)cc1	18.4µM*	/	-0.2%	-23.4%
O=C(Nc1cccc(S(=O)(=O)N2CCOCC2)c1)c1cccc(S(=O)(=O)N2CCCCC2)c1	?	19.8%	-0.7%	-3.6%
